Data taken from PubChem BioAssay AID2289 (National Center for Advancing Translational Sciences (NCATS), 2010).
The whole screen tested about 340,000 compounds, of which about 3,300 (0.97%) were called active. Inconclusive results (about 9%) are left out. The call rests on the fitted dose curve; in most records, active means well fitted inhibition curve with a large enough effect; inconclusive means small, poorly fitted or top-dose-only effect, or effect the other way; inactive means flat fitted curve, though single readings scatter. The list shows a part of the results.

assay: qHTS Assay for Modulators of miRNAs and/or Inhibitors of miR-21; conditions: HeLa miR-21-FLuc reporter, luciferase luminescence, 48 h; actives lower the signal; further: nearly all actives have a fitted effect of over 55% in size
How it was run: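 HeLa cells stably expressing CMV-driven firefly luciferase with a downstream miR-21 binding sequence, endogenously expressing miR-21, were treated with titrations (up to about 40uM final) for 48 hours at 37 degree Celsius. Luciferase luminescence was read after lysis.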
Potency means the concentration at half of the fitted maximal effect.

Potency, active:
Cc1ccc(/C=C(\C#N)C(=O)Nc2cccc(Cl)c2)o1 1.47 µM
C/C(=N\N=c1/sc2ccccc2n1C)c1ccccn1 11.7 µM
COc1ccccc1-c1cc(C(=O)NC2CCCC2)no1 14.7 µM
COc1ccc(-n2ncc3c(NCCCn4ccnc4)ncnc32)cc1 10.4 µM
Fc1cccc(Cl)c1CNc1n[nH]c(-c2ccco2)n1 7.36 µM
COc1cc2cc(C#N)c(SCC(=O)N3CCOCC3)nc2cc1OC 11.7 µM
CC(C)(C)c1ccc(NC(=O)c2ccc(=O)[nH]n2)cc1 0.826 µM
COc1cc2ccccc2cc1C(=O)Nc1ccc(C)cn1 0.656 µM
Brc1c(CSc2nnc(-c3ccco3)o2)nc2ccccn12 11.7 µM
Cc1ccc(/C=N/Nc2cccc(C(=O)O)c2)s1 0.104 µM
C(#Cc1ccccc1)Cn1nnc2ccccc21 13.1 µM
O=C(Nc1ccccc1)c1cc(-c2ccccc2Cl)no1 7.36 µM
COc1ccc(C2=NN(S(C)(=O)=O)C(c3cccs3)C2)cc1 (stereo not given) 2.61 µM
CC(=O)c1sc(N/N=C\c2ccc(Br)cc2)nc1C 5.21 µM
Cc1ccc(NC(=O)c2ccc(OC(=O)COc3ccc(Cl)cc3C)cc2)cc1 1.47 µM
O=c1cccccc1NN=C1CCCCC1 11.7 µM
CC(=O)c1sc(NCc2ccc(C)cc2)nc1C 5.21 µM
O=C(/C=C/c1cccc2ccccc12)N1CCOCC1 6.56 µM
CCn1c(COc2ccccc2C)nc2ccccc21 9.27 µM
CCN(CC)C(=O)c1ccc(-c2cccs2)s1 6.56 µM
CCCc1ccc(-c2cc(NC(=O)CSc3n[nH]c(N)n3)n(-c3ccccc3)n2)cc1 18.5 µM
CCC(C)NC(=O)Cn1c(COc2ccc(Cl)cc2Cl)nc2ccccc21 (stereo not given) 8.26 µM
Cc1ccc(-c2cc(C(=O)O)n(Cc3ccccc3)n2)cc1 14.7 µM
Cc1ccc(OCC(=O)O/N=C(\N)c2ccccn2)cc1 3.29 µM
COC(=O)c1ccc(-c2ccc(F)cc2)nc1C 6.56 µM
Clc1c(CSc2nc3ccccc3o2)nc2sccn12 1.12 µM
COc1ccc(-c2c(C)nc3c(-c4ccsc4)cnn3c2N)cc1 0.414 µM
CC1SCC(NC(=O)c2ccccc2Cl)CS1 (stereo not given) 13.1 µM
Cn1c2ccccc2c(=O)c2ccc(-c3ccc4c(c3)OCO4)cc21 1.04 µM
O=C(NC1CCCCC1)c1ccc(-c2ccccc2[N+](=O)[O-])o1 1.17 µM
